{"source": "the supplement of paper PMC6555819"}
{"test_system": "LXRb homodimer (NR concentration 270 nM)", "test": "PBM binding z-score (relative to random genomic background probes); higher = stronger binding; sequences stand for … in GC…GCGATTGACAGCGTAGAATGAAGG", "how_it_was_run": "(§1)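 On custom Agilent 4×180K arrays, double-stranded probes with 34-nt variable regions carried direct-repeat seeds, single-nucleotide variants, half-site ablations or random human genomic background. Ligand-free nuclear receptor dimers were applied for 1 h, and binding was read with antibodies against each partner (one per run). Binding z-scores come from regression-normalized fluorescence, with the random background probes as reference.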"}
{"sequence": "ATACCAAGGTGCTCGTGAGGTCGTTGATACTAAC", "PBM binding z-score": -0.238}
{"sequence": "CCAACTAGGTCAAGGACAGTGAATCTCCGCACGC", "PBM binding z-score": 0.422}
{"sequence": "GTAACGAGGGCAAGTTGATAGCAGAGTTTGATGG", "PBM binding z-score": 0.052}
{"sequence": "TCTGCTAGGTCAGTTGGACAGCTAACGAGCTGCC", "PBM binding z-score": 0.424}
{"sequence": "AGTCAAAGCTCAGGACGAGGTAACGTAAAGCACG", "PBM binding z-score": -0.87}
{"sequence": "ACGTACGGGTCAACGAGGTTATAGCACGCGTATA", "PBM binding z-score": 0.00154}
{"sequence": "CCTTACGGGTCACTGACAGGTTAGAGCATTTGGA", "PBM binding z-score": -0.348}
{"sequence": "CGAACTAGGTCATCCAGGACAGTCAATACATTGA", "PBM binding z-score": 0.306}
{"sequence": "CAAACTAGGCCAAAGGTCAAAGTCGAGCCAACCA", "PBM binding z-score": 2.08}
{"sequence": "CGTCCAAGGTCAATGTCAGTGAAAGAGACTCGAA", "PBM binding z-score": 1.05}
{"sequence": "TCTATTACTTGAAGGGCAACCGACGAGTCCGTTT", "PBM binding z-score": 0.925}
{"sequence": "TCTTGTAGATCAACAGGAGGTTAAGAACGATCGA", "PBM binding z-score": -0.245}
{"sequence": "TCATATAGGTAAATGCTAGGTGAAAGTCCGATCT", "PBM binding z-score": -0.0467}
{"sequence": "TCTAGTTGGTCACGGAGGTCACACAAGACGGGTA", "PBM binding z-score": 0.597}
{"sequence": "CGAACTAGGTCATCCAAGACAGTGAATACATTGA", "PBM binding z-score": 0.197}
{"sequence": "TCTTATAGATCAACAGGAGGTTAAGAAAGATCGA", "PBM binding z-score": 0.165}
{"sequence": "CGAACTAGGTCAGAACAGGAAAGTGAAGGATGAT", "PBM binding z-score": -0.116}
{"sequence": "ATATGTAGGTTATCGCGTCATTCAGTTTGCGCAT", "PBM binding z-score": 0.647}
{"test_system": "PPARa:RXRa (NR concentration 270 nM, RXRa partner concentration 90 nM)", "test": "PBM binding z-score (relative to random genomic background probes); higher = stronger binding; sequences stand for … in GC…GCGATTGACAGCGTAGAATGAAGG", "how_it_was_run": "as §1"}
{"sequence": "TTACCAACGTGAAAGGTCGTTGATGCACGCCTTG", "PBM binding z-score": 2.84}
{"sequence": "CCTACTGCGCCACGAAAGGTCATTGATTCAGTGA", "PBM binding z-score": 4.35}
{"sequence": "TCATATAGGTAAACGTGAAAGTCGAACGATATGA", "PBM binding z-score": 1.33}
{"sequence": "GGAACGAGGGCAAAGTTGATAGCATCTGTCGACG", "PBM binding z-score": 4.11}
{"sequence": "CCTAGCAGGCCAATCTGGGTGACTCAAGGCTTGA", "PBM binding z-score": 1.26}
{"sequence": "TCTGCTGGGTCAGTTGGTCAGCTAACGAGCTGCC", "PBM binding z-score": 1.4}
{"sequence": "CCTACTAGGTCATGGTCAGCTAATCTACAGTATG", "PBM binding z-score": 4.33}
{"sequence": "TCTGTTAGTTGAAGGGCAACCGACGAGTCCGTTT", "PBM binding z-score": 0.837}
{"sequence": "TCGGCTAGGTCAACGATGGTCAGCTAATCTGCTA", "PBM binding z-score": 3.14}
{"sequence": "AGAATGAGGTTAATAAGATCAGGGAATTGCGGTC", "PBM binding z-score": 2.74}
{"sequence": "AGAACGAGGGCAATGAGTTGATAGTACGGGTGGC", "PBM binding z-score": 1.56}
{"sequence": "AGTCAAAGTTCATCTAGGGAACGTAAGATATGCT", "PBM binding z-score": 4.69}
{"sequence": "ATAACGAGGGCACGCTGAGTTGATAGCAGAGTAG", "PBM binding z-score": 2.24}
{"sequence": "ATCTGTAGGTAACCAAGTTCAGTGAATGCCGAAC", "PBM binding z-score": 1.05}
{"sequence": "AGAACGAGGGCACGCTGAGTTGAGAGCAGAGTAG", "PBM binding z-score": 2.12}
{"sequence": "CTCGAAAGGTCGTGCTGAGGTGAGTATACCAAAC", "PBM binding z-score": 4.82}
{"sequence": "CAAACTAGGTCCAGAGGTCAAAGTCCGCTTCCCG", "PBM binding z-score": 5.29}
{"sequence": "CGTCCAAGGTCAAAGGTCAGTGACGAGATGACGG", "PBM binding z-score": 7.03}
{"sequence": "GGAACGAGGGCAAAGTTGATAGAATCTGTCGACG", "PBM binding z-score": 4.17}
{"sequence": "TCTTGTAGATCAATAGAGGATAAGAAAGTGCGCT", "PBM binding z-score": 0.415}
{"sequence": "CGAACCAGGTCAAGGACAGTGAATCTCCGCACGC", "PBM binding z-score": 4.52}
{"sequence": "CCGGCTAGGTCATGGTCAGCTAATCTACAGTATG", "PBM binding z-score": 3.42}
{"sequence": "ATACCAAGGTGCTCGTGAGGTCGTTGATACTAAC", "PBM binding z-score": 0.836}
{"sequence": "CCAACTAGGTCAAGGACAGTGAATCTCCGCACGC", "PBM binding z-score": 3.96}
{"sequence": "GTAACGAGGGCAAGTTGATAGCAGAGTTTGATGG", "PBM binding z-score": 1.9}
{"sequence": "TCTGCTAGGTCAGTTGGACAGCTAACGAGCTGCC", "PBM binding z-score": 1.12}
{"sequence": "AGTCAAAGCTCAGGACGAGGTAACGTAAAGCACG", "PBM binding z-score": -0.301}
{"sequence": "ACGTACGGGTCAACGAGGTTATAGCACGCGTATA", "PBM binding z-score": 5.95}
{"sequence": "CCTTACGGGTCACTGACAGGTTAGAGCATTTGGA", "PBM binding z-score": 5.19}
{"sequence": "CGAACTAGGTCATCCAGGACAGTCAATACATTGA", "PBM binding z-score": 5.03}
{"sequence": "CAAACTAGGCCAAAGGTCAAAGTCGAGCCAACCA", "PBM binding z-score": 7.88}
{"sequence": "CGTCCAAGGTCAATGTCAGTGAAAGAGACTCGAA", "PBM binding z-score": 5.35}
{"sequence": "TCTATTACTTGAAGGGCAACCGACGAGTCCGTTT", "PBM binding z-score": 1.48}
{"sequence": "TCTTGTAGATCAACAGGAGGTTAAGAACGATCGA", "PBM binding z-score": 1.36}
{"sequence": "TCATATAGGTAAATGCTAGGTGAAAGTCCGATCT", "PBM binding z-score": 1.43}
{"sequence": "TCTAGTTGGTCACGGAGGTCACACAAGACGGGTA", "PBM binding z-score": 3.99}
{"sequence": "CGAACTAGGTCATCCAAGACAGTGAATACATTGA", "PBM binding z-score": 4.78}
{"sequence": "TCTTATAGATCAACAGGAGGTTAAGAAAGATCGA", "PBM binding z-score": 1.6}
{"sequence": "CGAACTAGGTCAGAACAGGAAAGTGAAGGATGAT", "PBM binding z-score": 3.21}
{"sequence": "ATATGTAGGTTATCGCGTCATTCAGTTTGCGCAT", "PBM binding z-score": 3.31}
{"test_system": "PPARg:RXRa (NR concentration 180 nM, RXRa partner concentration 90 nM)", "test": "PBM binding z-score (relative to random genomic background probes); higher = stronger binding; sequences stand for … in GC…GCGATTGACAGCGTAGAATGAAGG", "how_it_was_run": "as §1"}
{"sequence": "TTACCAACGTGAAAGGTCGTTGATGCACGCCTTG", "PBM binding z-score": 2.46}
{"sequence": "CCTACTGCGCCACGAAAGGTCATTGATTCAGTGA", "PBM binding z-score": 1.08}
{"sequence": "TCATATAGGTAAACGTGAAAGTCGAACGATATGA", "PBM binding z-score": 1.44}
{"sequence": "GGAACGAGGGCAAAGTTGATAGCATCTGTCGACG", "PBM binding z-score": 6.65}
{"sequence": "CCTAGCAGGCCAATCTGGGTGACTCAAGGCTTGA", "PBM binding z-score": 0.507}
{"sequence": "TCTGCTGGGTCAGTTGGTCAGCTAACGAGCTGCC", "PBM binding z-score": 0.0356}
{"sequence": "CCTACTAGGTCATGGTCAGCTAATCTACAGTATG", "PBM binding z-score": 6.76}
{"sequence": "TCTGTTAGTTGAAGGGCAACCGACGAGTCCGTTT", "PBM binding z-score": -0.0567}
{"sequence": "TCGGCTAGGTCAACGATGGTCAGCTAATCTGCTA", "PBM binding z-score": 1.75}
{"sequence": "AGAATGAGGTTAATAAGATCAGGGAATTGCGGTC", "PBM binding z-score": 1.75}
{"sequence": "AGAACGAGGGCAATGAGTTGATAGTACGGGTGGC", "PBM binding z-score": 1.5}
{"sequence": "AGTCAAAGTTCATCTAGGGAACGTAAGATATGCT", "PBM binding z-score": 6.38}
{"sequence": "ATAACGAGGGCACGCTGAGTTGATAGCAGAGTAG", "PBM binding z-score": 2.45}
{"sequence": "ATCTGTAGGTAACCAAGTTCAGTGAATGCCGAAC", "PBM binding z-score": 0.635}
{"sequence": "AGAACGAGGGCACGCTGAGTTGAGAGCAGAGTAG", "PBM binding z-score": 2.05}
{"sequence": "CTCGAAAGGTCGTGCTGAGGTGAGTATACCAAAC", "PBM binding z-score": 2.58}
{"sequence": "CAAACTAGGTCCAGAGGTCAAAGTCCGCTTCCCG", "PBM binding z-score": 5.18}
{"sequence": "CGTCCAAGGTCAAAGGTCAGTGACGAGATGACGG", "PBM binding z-score": 10.8}
{"sequence": "GGAACGAGGGCAAAGTTGATAGAATCTGTCGACG", "PBM binding z-score": 6.84}
{"sequence": "TCTTGTAGATCAATAGAGGATAAGAAAGTGCGCT", "PBM binding z-score": 0.389}
{"sequence": "CGAACCAGGTCAAGGACAGTGAATCTCCGCACGC", "PBM binding z-score": 4.96}
{"sequence": "CCGGCTAGGTCATGGTCAGCTAATCTACAGTATG", "PBM binding z-score": 1.86}
{"sequence": "ATACCAAGGTGCTCGTGAGGTCGTTGATACTAAC", "PBM binding z-score": 0.126}
{"sequence": "CCAACTAGGTCAAGGACAGTGAATCTCCGCACGC", "PBM binding z-score": 6.59}
{"sequence": "GTAACGAGGGCAAGTTGATAGCAGAGTTTGATGG", "PBM binding z-score": 1.29}
{"sequence": "TCTGCTAGGTCAGTTGGACAGCTAACGAGCTGCC", "PBM binding z-score": 0.413}
{"sequence": "AGTCAAAGCTCAGGACGAGGTAACGTAAAGCACG", "PBM binding z-score": 0.722}
{"sequence": "ACGTACGGGTCAACGAGGTTATAGCACGCGTATA", "PBM binding z-score": 5.01}
{"sequence": "CCTTACGGGTCACTGACAGGTTAGAGCATTTGGA", "PBM binding z-score": 4.35}
{"sequence": "CGAACTAGGTCATCCAGGACAGTCAATACATTGA", "PBM binding z-score": 7.74}
{"sequence": "CAAACTAGGCCAAAGGTCAAAGTCGAGCCAACCA", "PBM binding z-score": 12.3}
{"sequence": "CGTCCAAGGTCAATGTCAGTGAAAGAGACTCGAA", "PBM binding z-score": 4.26}
{"sequence": "TCTATTACTTGAAGGGCAACCGACGAGTCCGTTT", "PBM binding z-score": 0.388}
{"sequence": "TCTTGTAGATCAACAGGAGGTTAAGAACGATCGA", "PBM binding z-score": 0.136}
{"sequence": "TCATATAGGTAAATGCTAGGTGAAAGTCCGATCT", "PBM binding z-score": 1.09}
{"sequence": "TCTAGTTGGTCACGGAGGTCACACAAGACGGGTA", "PBM binding z-score": 3.49}
{"sequence": "CGAACTAGGTCATCCAAGACAGTGAATACATTGA", "PBM binding z-score": 8.08}
{"sequence": "TCTTATAGATCAACAGGAGGTTAAGAAAGATCGA", "PBM binding z-score": 0.533}
{"sequence": "CGAACTAGGTCAGAACAGGAAAGTGAAGGATGAT", "PBM binding z-score": 5.08}
{"sequence": "ATATGTAGGTTATCGCGTCATTCAGTTTGCGCAT", "PBM binding z-score": 3.86}
